This is part of a sample that, as a whole, favours compounds with a hit. Of some 83,000 tested, about 20% had one in any assay.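 The test compound was applied at a single concentration to cells in 96-well plates for 48 hours, and percent growth was recorded.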 A number with no mark means an inactive call. Calls of active or inactive are those of the source. Rule for the calls: active = growth percent below 10; inactive = the rest.

Assay in all cases: NCI-60 one-dose screen, 48 h (100 = growth as untreated, 0 = no growth, -100 = all killed)
What all share (settings): 10 µM unless noted

For assay [1], the system named is SR leukemia.
Assay [2] relates to RPMI-8226 leukemia.
The subject of assay [3] is OVCAR-8 ovarian.
Assay [4] relates to OVCAR-5 ovarian.
The test system of assay [5] is OVCAR-4 ovarian.
For assay [6], the system named is SK-OV-3 ovarian.
Assay [7] deals with IGROV1 ovarian.
In assay [8] the test system is OVCAR-3 ovarian.
Assay [9] deals with HS 578T breast.
Assay [10] deals with NCI/ADR-RES ovarian.

Regarding `Clc1ccc(Nc2nnc(COc3ccccc3)c3ccccc23)cc1`, the growth in assay [1] is -20.6% (active); in assay [2] it was -25.3% (active); in assay [3] it was 5.02% (active); in assay [4] it was 23.1%; in [5] it was 18.1%; in [6], 9.17% (active). Further, the growth is 16.1% in assay [7], -35.1% (active) in assay [8], 14.4% in assay [9] and -1.13% (active) in assay [10].

With `O=C1c2cc(Cl)ccc2S(=O)(=O)c2c(NCCCNCCO)nc3ccccc3c21`, the growth in [1] is -9.98% (active); in assay [2], -22.2% (active); in assay [3] it was -5.81% (active); in [4], -18% (active); in assay [5] it was -32.2% (active); in [6], 75.7%. For the same compound, the growth in assay [7] was 8.88% (active); in [8] it was -91.9% (active); in [9] it was -2.81% (active); in assay [10], 40.6%.

For the compound `CC(C)(C)[Si](C)(C)O[C@H]1C(=O)C=CN2CC=C[C@@H]12`, the growth is 81.8% [100 µM] in [1]; 115% [100 µM] in assay [2]; 97% [100 µM] in assay [3]; 94.4% [100 µM] in [4]; 110% [100 µM] in [5]; 101% [100 µM] in assay [6]. For the same compound, the growth was 114% [100 µM] in [7], 103% [100 µM] in assay [8], 95.3% [100 µM] in [9] and 106% [100 µM] in assay [10].

Consider `C=CC(=O)NCc1ccc(Nc2nccc(-c3ccc(N4CCCC4)c(C#N)c3)n2)cc1`, for which the growth in assay [1] was 5.13% (active); in assay [2], 46.7%; in assay [3], 30.8%; in assay [4], 75.3%; in [5] it was 16.2%; in [6], 29.6%. Besides, the growth was 25.2% in [7], 33.4% in [8], 25.4% in [9] and 34.4% in [10].

With `COc1ccc(C(=O)Nc2ncc(Cc3cccc(Cl)c3)s2)cc1OC`, the growth in assay [1] was 17%; in assay [2] it was 21.3%; in [3], 35.6%; in [4], 49.3%; in assay [5], 60.2%; in assay [6] it was 34.9%. Moreover, the growth in [7] was 40.2%; in assay [8], 7.51% (active); in [9], 30.9%; in assay [10] it was 20.9%.

As for `COc1ccc(C(=O)Nc2cccc(C3CC(=O)c4c(cc(OC)c(OC)c4OC)O3)c2)cc1` (stereo not given), the growth in assay [1] is 13.3%; in assay [2] it was 11.2%; in assay [3] it was 17.7%; in [4] it was 46%; in assay [5], 43.5%; in assay [6] it was 20.6%. In addition, the growth in assay [7] was 36%; in assay [8], 1.51% (active); in [9] it was 5.72% (active); in assay [10], 8.74% (active).

As to `N=C(N)c1ccc(-c2ccc(-c3cc(Cl)cc(Cl)c3)o2)o1`, the growth in [1] was -50% (active); in assay [2], -33.6% (active); in assay [3], -41.7% (active); in assay [4] it was -72.2% (active); in assay [5], -76.3% (active); in assay [6], -59% (active). The growth is -52.5% (active) in assay [7], -87.9% (active) in assay [8], 64.8% in assay [9] and -38.5% (active) in assay [10].

As to `CC1=C(CCC(C)N(C)Cc2ccc(OCCCN3CCCC3)cc2)C(C)(C)CCC1` (stereo not given), the growth is -24.9% (active) in assay [1]; -14.3% (active) in assay [2]; 45.7% in assay [3]; 25.4% in assay [4]; 60.2% in assay [5]; 36.5% in [6]. Also, the growth in [7] was 42.9%; in assay [8] it was 23.6%; in assay [9], 36.4%; in assay [10], 63%.

Turning to `CC(=O)OCc1nc(C#N)c(N(C)C)o1`, the growth was 92.2% in [1]; 99.6% in assay [2]; 94.1% in [3]; 86.9% in [4]; 100% in assay [5]; 90.1% in [6]. In addition, the growth in [7] is 95%; in [8], 99.1%; in assay [9], 99.4%; in assay [10] it was 103%.

With `c1ccc(CNc2c3ccccc3nc3ccccc23)cc1`, the growth in [1] is 11.7%; in [2], 7.65% (active); in [3], 26.1%; in [4] it was 45.7%; in assay [5] it was 43.2%; in [6], 46.7%. Besides, the growth in assay [7] was 29.8%; in assay [8], 51.7%; in assay [9], 56.1%; in assay [10], 37.6%.

In the case of `O=C1Nc2ccc(Br)cc2/C1=N/c1n[nH]c(=S)s1`, the growth in assay [1] is 83.5%; in [2], 103%; in assay [3], 95%; in [4] it was 110%; in assay [5], 108%; in assay [6], 93.2%. Also, the growth in assay [7] was 105%; in assay [8], 104%; in [9], 93.9%; in assay [10], 95.7%.

`O=C(/C=C(/C=C/c1cccc2[nH]ccc12)OB(F)F)/C=C/c1cccc2[nH]ccc12`: the growth is 3.72% (active) in assay [1]; -31.5% (active) in assay [2]; -30% (active) in assay [3]; -27.6% (active) in assay [4]; 11.5% in assay [5]; -20.7% (active) in assay [6]. In addition, the growth in assay [7] was -3.07% (active); in assay [8], -25.1% (active); in assay [9], 10.3%; in assay [10], 3.47% (active).

`COc1ccccc1NC(=O)Cn1cc(CN2CCN(c3ccnc4cc(Cl)ccc34)CC2)nn1`: the growth in assay [1] is 92.1%; in assay [2], 50.9%; in assay [3], 93.4%; in assay [4], 82.9%; in [5], 94.1%; in assay [6], 86.6%. Further, the growth in [7] was 90.6%; in assay [8], 101%; in assay [9], 88.5%; in assay [10] it was 91.5%.

Source of the values: PubChem BioAssay (NCI).
